Our source for the outcome and AC50 values is PubChem BioAssay (EPA / NIEHS).

The source made the active and inactive calls. Rule for the calls: active = hit-call score of the fitted dose curve at least 0.9, where 1 is the maximum; inactive = score below 0.9.

Details in all cases: mRNA level, 48 h; actives raise or lower the signal
Read-out in experiment [1]: Heat shock 70 kDa protein 1 (HSPA1A), gene 3303
As to the kind of experiment: LTEA_HepaRG_HSPA1A: Life Technologies and Expression Analysis (LTEA) Assay for Heat shock 70 kDa protein 1 (HSPA1A) using HepaRG (AID 2283502). Put shortly:
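HSPA1A induction in human HepaRG liver cells is measured after 48 h of chemical treatment (100 uM maximum, 0.5% DMSO vehicle). Expression comes from qRT-PCR normalized to endogenous controls.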

Read-out in experiment [2]: Hypoxia-inducible factor 1-alpha (Homo sapiens) (UniProt Q16665)
As to the kind of experiment: LTEA_HepaRG_HIF1A: Life Technologies and Expression Analysis (LTEA) Assay for Hypoxia-inducible factor 1 (HIF1A) Trancription factor using HepaRG (AID 2283503). Put shortly:
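HepaRG, 48 h exposure, 8-pt half-log series from 100 uM, 0.5% DMSO vehicle, duplicates. Readout: HIF1A transcript by qRT-PCR (Fluidigm array), housekeeping-normalised. Bidirectional curve fit vs DMSO baseline.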

Read-out in experiment [3]: 3-Hydroxy-3-Methylglutaryl-CoA Synthase 2 (HMGCS2), HMGCS2 (gene 3158)
As to the kind of experiment: LTEA_HepaRG_HMGCS2: Life Technologies and Expression Analysis (LTEA) Assay for 3-Hydroxy-3-Methylglutaryl-CoA Synthase 2 (HMGCS2) using HepaRG (AID 2283504). Put shortly:
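HepaRG, plated 48 h then switched to serum-free induction media; cmpd 8-pt, max 100 uM, 1/2-log, 0.5% DMSO, n=2, 48 h. HMGCS2 mRNA by Fluidigm TaqMan qRT-PCR, ACTB/GAPDH/POLR2A norm; bidirectional fit vs DMSO.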

Read-out in experiment [4]: HGF (gene 3082)
As to the kind of experiment: LTEA_HepaRG_HGF: Life Technologies and Expression Analysis (LTEA) Assay for Hepatocyte Growth Facto (HGF) using HepaRG (AID 2283505). The procedure, abridged:
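Read-out is HGF transcript level by qRT-PCR, normalized to three housekeeping genes, fitted bidirectionally against 0.5% DMSO vehicle. Human HepaRG cells received test chemicals for 48 h at up to 100 uM.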

Read-out in experiment [5]: Insulin Like Growth Factor 1 (IGF1), IGF1 (gene 3479)
As to the kind of experiment: LTEA_HepaRG_IGF1: Life Technologies and Expression Analysis (LTEA) Assay for Insulin Like Growth Factor 1 (IGF1) using HepaRG (AID 2283506). The procedure, abridged:
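Using human HepaRG liver cells, IGF1 transcript induction or suppression is measured 48 h after dosing across eight concentrations capped at 100 uM. Values derive from bidirectional concentration-response fitting with DMSO as baseline.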

Read-out in experiment [6]: Intercellular Adhesion Molecule 1 (ICAM1), ICAM1 (gene 3383)
As to the kind of experiment: LTEA_HepaRG_ICAM1: Life Technologies and Expression Analysis (LTEA) Assay for Intercellular Adhesion Molecule 1 (ICAM1) using HepaRG (AID 2283507). The procedure, abridged:
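Readout is qRT-PCR mRNA level, normalized to three housekeeping genes and fitted bidirectionally against 0.5% DMSO vehicle. Human HepaRG cultures received compound for 48 h, top concentration 100 uM with half-log dilutions.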

Read-out in experiment [7]: Interleukin 6 (IL6), IL6 (gene 3569)
As to the kind of experiment: LTEA_HepaRG_IL6: Life Technologies and Expression Analysis (LTEA) Assay for Interleukin 6 (IL6) using HepaRG (AID 2283509). Put shortly:
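HepaRG, ~100,000 cells/well, 48 h pre-culture; serum-free induction medium; cmpd 8-pt half-log from 100 uM, 0.5% DMSO, duplicate, 48 h. Lysis in RLT, TaqMan qRT-PCR; gain or loss vs DMSO.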

Read-out in experiment [8]: Potassium channel subfamily K member 1 (KCNK1), KCNK1 (gene 3775)
As to the kind of experiment: LTEA_HepaRG_KCNK1: Life Technologies and Expression Analysis (LTEA) Assay for Potassium channel subfamily K member 1 (KCNK1) using HepaRG (AID 2283511). Put shortly:
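Gain or loss of KCNK1 mRNA is the read-out, quantified by qRT-PCR against three housekeeping genes after 48 h chemical treatment of human HepaRG liver cells. Concentrations ran from 100 uM downward in half-log steps, vehicle 0.5% DMSO.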

Read-out in experiment [9]: Keratin 19 (KRT19), KRT19 (gene 3880)
As to the kind of experiment: LTEA_HepaRG_KRT19: Life Technologies and Expression Analysis (LTEA) Assay for Keratin 19 (KRT19) using HepaRG (AID 2283512). The procedure, abridged: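 KRT19 transcript levels, measured by Fluidigm qRT-PCR against three housekeeping genes, are fitted for gain or loss of signal relative to DMSO. Human HepaRG cells receive test chemicals (top 100 uM, half-log steps, 0.5% DMSO) for 48 hours.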

Read-out in experiment [10]: Lipase C (LIPC), LIPC (gene 3990)
As to the kind of experiment: LTEA_HepaRG_LIPC: Life Technologies and Expression Analysis (LTEA) Assay for Lipase C (LIPC) using HepaRG (AID 2283514). The procedure, abridged: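 Read-out is LIPC transcript level by TaqMan qRT-PCR, normalized to three housekeeping genes, after 48 h chemical treatment of human HepaRG liver cells. Curves span eight concentrations topping at 100 uM; activity in either direction scored relative to 0.5% DMSO.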

Read-out in experiment [11]: Lipoprotein lipase (LPL), LPL (gene 4023)
As to the kind of experiment: LTEA_HepaRG_LPL: Life Technologies and Expression Analysis (LTEA) Assay for Lipoprotein lipase (LPL) using HepaRG (AID 2283515). Put shortly: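 Read-out is LPL transcript level by qRT-PCR, normalized to three housekeeping genes and fitted bidirectionally against the DMSO control. Human HepaRG cells received chemicals for 48 h at up to 100 uM.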

Read-out in experiment [12]: MicroRNA 122 (MIR122), gene 406906
As to the kind of experiment: LTEA_HepaRG_MIR122: Life Technologies and Expression Analysis (LTEA) Assay for MicroRNA 122 (MIR122) using HepaRG (AID 2283516). Note: the transcript read is the microRNA miR-122. Put shortly: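 HepaRG, 48 h exposure, 8-pt half-log from 100 uM, 0.5% DMSO; TaqMan qRT-PCR; bidirectional fit vs DMSO.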

Read-out in experiment [13]: matrix metalloproteinase-3 (MMP3), MMP3 (gene 4314)
As to the kind of experiment: LTEA_HepaRG_MMP3: Life Technologies and Expression Analysis (LTEA) Assay for matrix metalloproteinase-3 (MMP3) using HepaRG (AID 2283519). The procedure, abridged:
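HepaRG, human; 48 h dosing, 8 conc. (max 100 uM, half-log), duplicate, 0.5% DMSO. Readout: MMP3 transcript by Fluidigm TaqMan qRT-PCR, ACTB/GAPDH/POLR2A-normalised. Gain or loss fitted vs DMSO.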

Read-out in experiment [14]: Paternally Expressed 10 (PEG10), PEG10 (gene 23089)
As to the kind of experiment: LTEA_HepaRG_PEG10: Life Technologies and Expression Analysis (LTEA) Assay for Paternally Expressed 10 (PEG10) using HepaRG (AID 2283520).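 For AC50: PEG10 transcript by qRT-PCR normalised to ACTB GAPDH and POLR2A.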 The procedure, abridged: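 Chemicals tested on HepaRG cells for 48 h, highest concentration 100 uM. PEG10 expression assessed by qRT-PCR relative to DMSO control.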

Read-out in experiment [15]: Nuclear factor NF-kappa-B p105 subunit (Homo sapiens) (UniProt P19838)
As to the kind of experiment: LTEA_HepaRG_NFKB1: Life Technologies and Expression Analysis (LTEA) Assay for Nuclear Factor Kappa B Subunit 1 (NFKB1) using HepaRG (AID 2283521). Put shortly: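 Differentiated human HepaRG cells were exposed for 48 h in serum-free induction medium to eight concentrations (top 100 uM, half-log steps, 0.5% DMSO), in duplicate. NFKB1 mRNA was measured by TaqMan qRT-PCR, normalized to ACTB/GAPDH/POLR2A, and fitted bidirectionally against DMSO.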

Read-out in experiment [16]: Interleukin 6 Receptor (IL6R), IL6R (gene 3570)
As to the kind of experiment: LTEA_HepaRG_IL6R: Life Technologies and Expression Analysis (LTEA) Assay for Interleukin 6 Receptor (IL6R) using HepaRG (AID 2283510).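 For AC50: TaqMan qRT-PCR signal normalized to ACTB GAPDH and POLR2A housekeeping genes.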 The procedure, abridged:
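Concentration-response in human liver HepaRG cells: eight concentrations from 100 uM downward by half-logs, 48 h exposure, 0.5% DMSO vehicle. IL6R mRNA change measured by qRT-PCR and fitted in both directions relative to vehicle.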

Read-out in experiment [17]: matrix metalloproteinase-10 (MMP10), MMP10 (gene 4319)
As to the kind of experiment: LTEA_HepaRG_MMP10: Life Technologies and Expression Analysis (LTEA) Assay for matrix metalloproteinase-10 (MMP10) using HepaRG (AID 2283517). The procedure, abridged:
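Gain or loss of MMP10 mRNA is fitted relative to the 0.5% DMSO vehicle. The human hepatic line HepaRG receives a 48-hour serum-free exposure, in duplicate, with a maximum concentration of 100 uM.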

Read-out in experiment [18]: MYC, MYC (gene 4609)
As to the kind of experiment: LTEA_HepaRG_MYC: Life Technologies and Expression Analysis (LTEA) Assay for MYC using HepaRG (AID 2283518). The procedure, abridged: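 HepaRG, ~100,000 cells/well, collagen I; 48 h plating; serum-free induction medium; 48 h dosing, duplicate, 100 uM top, half-log, 0.5% DMSO; total RNA → qRT-PCR MYC; gain/loss fit vs DMSO.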

Read-out in experiment [19]: JUN Transcription Factor, JUN (gene 3725)
As to the kind of experiment: LTEA_HepaRG_JUN: Life Technologies and Expression Analysis (LTEA) Assay for JUN Transcription Factor using HepaRG (AID 2283513). The procedure, abridged:
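Human HepaRG liver cells receive test chemicals in 0.5% DMSO for 48 h across an eight-point range topping at 100 uM. Expression changes in JUN are scored in both directions against the DMSO vehicle.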

Sequence of Nuclear factor NF-kappa-B p105 subunit (Homo sapiens) (P19838 whole entry, looked up): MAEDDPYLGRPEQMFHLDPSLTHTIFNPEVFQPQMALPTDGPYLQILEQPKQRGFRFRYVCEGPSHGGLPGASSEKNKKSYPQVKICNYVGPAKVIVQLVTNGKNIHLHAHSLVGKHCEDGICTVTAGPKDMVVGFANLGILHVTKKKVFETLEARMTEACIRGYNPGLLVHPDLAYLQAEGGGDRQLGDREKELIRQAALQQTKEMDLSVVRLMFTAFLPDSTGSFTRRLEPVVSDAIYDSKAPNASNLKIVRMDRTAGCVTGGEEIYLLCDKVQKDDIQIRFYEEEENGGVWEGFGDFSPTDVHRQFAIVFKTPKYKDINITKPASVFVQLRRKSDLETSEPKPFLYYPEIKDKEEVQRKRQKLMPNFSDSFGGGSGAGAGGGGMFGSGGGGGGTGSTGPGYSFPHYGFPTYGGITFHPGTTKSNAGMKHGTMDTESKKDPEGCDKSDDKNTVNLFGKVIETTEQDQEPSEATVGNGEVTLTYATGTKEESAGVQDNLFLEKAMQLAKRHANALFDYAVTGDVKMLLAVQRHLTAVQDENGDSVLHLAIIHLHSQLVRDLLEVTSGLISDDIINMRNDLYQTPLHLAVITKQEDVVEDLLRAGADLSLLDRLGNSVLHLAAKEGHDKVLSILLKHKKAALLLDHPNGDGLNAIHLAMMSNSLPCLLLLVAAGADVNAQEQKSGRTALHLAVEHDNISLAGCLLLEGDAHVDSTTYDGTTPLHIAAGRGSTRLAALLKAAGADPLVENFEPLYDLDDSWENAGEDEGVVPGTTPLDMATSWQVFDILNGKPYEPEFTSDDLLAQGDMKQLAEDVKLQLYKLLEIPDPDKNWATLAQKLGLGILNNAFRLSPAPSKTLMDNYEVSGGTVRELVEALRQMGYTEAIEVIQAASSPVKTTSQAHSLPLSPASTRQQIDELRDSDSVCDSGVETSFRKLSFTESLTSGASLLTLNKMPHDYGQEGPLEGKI
Sequence of Hypoxia-inducible factor 1-alpha (Homo sapiens) (Q16665 whole entry, looked up): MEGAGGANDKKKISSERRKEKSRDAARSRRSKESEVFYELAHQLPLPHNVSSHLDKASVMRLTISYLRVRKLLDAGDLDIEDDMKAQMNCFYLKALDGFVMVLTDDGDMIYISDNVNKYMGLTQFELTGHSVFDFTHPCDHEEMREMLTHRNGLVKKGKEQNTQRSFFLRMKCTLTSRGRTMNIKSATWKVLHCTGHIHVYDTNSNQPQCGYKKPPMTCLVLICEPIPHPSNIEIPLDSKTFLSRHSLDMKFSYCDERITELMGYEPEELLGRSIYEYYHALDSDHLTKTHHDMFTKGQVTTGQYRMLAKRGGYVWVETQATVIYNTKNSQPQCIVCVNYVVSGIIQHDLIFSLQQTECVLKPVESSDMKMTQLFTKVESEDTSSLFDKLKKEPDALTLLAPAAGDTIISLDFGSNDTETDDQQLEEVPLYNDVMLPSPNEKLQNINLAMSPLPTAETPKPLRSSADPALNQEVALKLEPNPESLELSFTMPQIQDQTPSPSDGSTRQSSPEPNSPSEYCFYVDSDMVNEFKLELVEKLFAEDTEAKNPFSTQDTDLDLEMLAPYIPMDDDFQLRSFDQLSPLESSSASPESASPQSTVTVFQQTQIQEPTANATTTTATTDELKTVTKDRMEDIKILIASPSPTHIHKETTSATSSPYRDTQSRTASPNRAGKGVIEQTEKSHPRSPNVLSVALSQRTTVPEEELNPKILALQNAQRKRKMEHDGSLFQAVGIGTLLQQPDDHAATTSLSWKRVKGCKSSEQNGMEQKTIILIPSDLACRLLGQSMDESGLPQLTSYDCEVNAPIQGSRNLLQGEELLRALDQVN

As usually defined, the AC50 is the concentration giving half of the maximal activity seen. For `C#CC(C)(C)NC(=O)c1cc(Cl)cc(Cl)c1`, the result in experiment [1], in experiment [2], in experiment [3], in experiment [4], in experiment [6] and in experiment [7] was inactive. In addition, the outcome in experiment [8], in experiment [10], in experiment [11], in experiment [12], in experiment [13] and in experiment [15] was inactive. Besides, the AC50 is 14.8 µM (active) in experiment [5], 11.8 µM (active) in [9] and 50 µM (active) in experiment [14].
Regarding `CCC(=NOC/C=C/Cl)C1=C(O)CC(C2CCOCC2)CC1=O` (stereo not drawn), the compound was called inactive in [1], in [2], in experiment [3], in [4], in experiment [5] and in [6]. The call in experiment [7], in experiment [16], in experiment [8], in experiment [9], in experiment [10] and in experiment [11] was inactive. The compound was called inactive in [12], in experiment [17], in [18], in experiment [13], in experiment [14] and in [15].
For the compound `Cc1cc(C2CC2)nc(Nc2ccccc2)n1`, the outcome in experiment [1], in experiment [2], in [3], in experiment [4], in experiment [5] and in experiment [6] was inactive. Also, the compound was classed as inactive in experiment [7], in [8], in experiment [19], in experiment [10], in [11] and in experiment [12]. In addition, the compound was classed as inactive in experiment [17], in experiment [13] and in [14]. Moreover, the AC50 in experiment [16] is 50 µM (active); in experiment [9], 22.9 µM (active).
Turning to `Cc1ccn2nc(S(=O)(=O)Nc3c(F)cccc3F)nc2n1`, the compound was classed as inactive in experiment [1], in experiment [2], in [3], in [4], in [5] and in experiment [6]. Further, the call in experiment [7], in experiment [16], in experiment [8], in [9], in [19] and in [10] was inactive. In addition, the outcome in experiment [11], in experiment [12], in [17], in [13] and in experiment [14] was inactive.
Consider `CCOP(=S)(Oc1cnc(C(C)(C)C)nc1)OC(C)C` (stereo not drawn), for which the call in experiment [1], in experiment [2], in experiment [4], in experiment [6], in [7] and in experiment [8] was inactive. The compound was called inactive in experiment [9], in experiment [11], in [12], in [17], in [18] and in [13]. In addition, the compound was classed as inactive in experiment [15]. Moreover, the AC50 is 14 µM (active) in experiment [3]; 44.6 µM (active) in experiment [5]; 25.1 µM (active) in experiment [16]; 18.8 µM (active) in [10]; 13.3 µM (active) in experiment [14].
With `CC(C)[C@H](C(=O)O[C@H](C#N)c1cccc(Oc2ccccc2)c1)c1ccc(Cl)cc1`, the compound was classed as inactive in experiment [1], in [2], in experiment [3], in experiment [4], in experiment [6] and in experiment [7]. For the same compound, the result in experiment [16], in experiment [8], in experiment [9], in experiment [10], in experiment [11] and in [12] was inactive. For the same compound, the outcome in experiment [17], in [18] and in experiment [15] was inactive. Also, the AC50 is 50 µM (active) in experiment [5], 50 µM (active) in [13] and 30.3 µM (active) in [14].
